# Experimental data reported in ChEMBL document CHEMBL4296182, “CO-ADD screening of NIH NCI Diversity Set V”.
# Entries with a potency or affinity are not part of this list.
# Test system: Candida albicans
# Conditions: 20 µM
row,Compound,Inhibition [%]
1,Nc1ncnc2c1ncn2C1C=C(CO)C(O)C1O (stereo unspecified),1.07
2,CC1=Nc2ccccc2/C1=C\c1c(C)[nH]c2ccccc12,6.28
3,CC1(C)OC2C(CO)OC(n3cnc4c(S)ncnc43)C2O1 (stereo unspecified),4.06
4,CCOP(=O)(OCC)/C(C#N)=C/c1ccc([N+](=O)[O-])cc1,0.88
5,Clc1[nH]cnc2nccc1-2,1.22
6,O=C(Nc1cccc([N+](=O)[O-])c1)c1ccc2ccccc2c1O,3.5
7,Nc1ccc(S(=O)(=O)NCC2CCCCO2)cc1 (stereo unspecified),0.19
8,CCOC(=O)c1c(N)ssc1=S,10.5
9,Cc1cc2c(c(C#N)c1C)NC=NC2C (stereo unspecified),-2.89
10,CC(C)N(C(=O)c1cccc([N+](=O)[O-])c1)C(C)C,0.26
11,Nc1ccc(Br)cc1Br,6.15
12,ClCC(CNCc1ccccc1)c1ccccc1 (stereo unspecified),5.41
13,CC(C)(C)CC(C)(C)n1nnnc1N,0.83
14,O=c1[nH]c(=S)c2ncn(-c3ccccc3)c2[nH]1,9.78
15,Cc1nnc2nc(-c3ccccc3)nc(-c3ccccc3)n12,4.58
16,O=C1c2ccccc2C(=O)C1c1ccccn1,5.19
17,CCOC(=O)/C(C#N)=C\c1c[nH]c2ccccc12,3.53
18,O=C(N(c1ccccc1)c1ccccc1)N(c1ccccc1)c1ccccc1,9.21
19,COc1cc(S(N)(=O)=O)c(OC)cc1N,1.19

row,Compound,Inhibition [%]
1,CSc1ccc(NC(=O)Nc2cc(C)ccn2)cc1,0.13
2,CCCOc1ccc(-c2nc(-c3ccc(N)cc3)cs2)cc1,5.55
3,CC(C)=C(c1ccc(Cl)cc1)c1c(N)ncnc1N,-0.84
4,c1ccc(-c2ccc3c(c2)NCCN3)cc1,-1.02
5,CCCCSc1nc(O)cc(C(=O)O)n1,2.48
6,COC(=O)C1CC(O)C(O)C(O)C1 (stereo unspecified),1.86
7,CCn1c2ccccc2c2c3ncc4cccn4c3ccc21,32.4
8,N#C/C(=C\c1ccc[nH]1)C(=O)c1ccccc1,10.3
9,CC(C)Cc1nnc(N)s1,1.43
10,Nc1ccc2c(c1)Cc1cc(Cl)c(Cl)cc1-2,8.7
11,O=C(NC1CCCCC1)c1cc2ccccc2cc1O,0.86
12,Cn1c(=O)c2c(nc(Cc3ccccc3)n2C)n(C)c1=O,4.11
13,Nc1nc(N)c(/N=N/c2ccc(C(=O)O)cc2)c(N)n1,7.35
14,c1ccc(-c2nnc(-c3ccccn3)s2)nc1,4.16
15,Cc1cc(O)c2c(C)ccc(C)c2n1,0.13
16,O=C(NC(=S)Nc1cccc(O)c1)c1ccco1,0.31
17,Cc1nn(-c2ccccc2)nc1C(=O)Nc1ccc2[nH]ncc2c1,-0.76
18,CC1CC(C)(C)NC2(CCCC2)N1 (stereo unspecified),-0.15
19,N#Cc1n[nH]c2nc[nH]c(=O)c12,0.58

# Test system: Cryptococcus neoformans
# Conditions: Concentration 20 uM; ASSAY_TEST Inhibition of Fungal Growth; detection method Resazurin; Absorption (OD600-OD570); plate type 384well; NBS; CORNING #3640
row,Compound,Inhibition [%]
1,Nc1ncnc2c1ncn2C1C=C(CO)C(O)C1O (stereo unspecified),-6.12
2,CC1=Nc2ccccc2/C1=C\c1c(C)[nH]c2ccccc12,-2.97
3,CC1(C)OC2C(CO)OC(n3cnc4c(S)ncnc43)C2O1 (stereo unspecified),-14.25
4,CCOP(=O)(OCC)/C(C#N)=C/c1ccc([N+](=O)[O-])cc1,-11.85
5,Clc1[nH]cnc2nccc1-2,-2.5
6,O=C(Nc1cccc([N+](=O)[O-])c1)c1ccc2ccccc2c1O,4.47
7,Nc1ccc(S(=O)(=O)NCC2CCCCO2)cc1 (stereo unspecified),-11.32
8,CCOC(=O)c1c(N)ssc1=S,-3.18
9,Cc1cc2c(c(C#N)c1C)NC=NC2C (stereo unspecified),-13.76
10,CC(C)N(C(=O)c1cccc([N+](=O)[O-])c1)C(C)C,-4.03
11,Nc1ccc(Br)cc1Br,-7
12,ClCC(CNCc1ccccc1)c1ccccc1 (stereo unspecified),-7.48
13,CC(C)(C)CC(C)(C)n1nnnc1N,-5.24
14,O=c1[nH]c(=S)c2ncn(-c3ccccc3)c2[nH]1,-2.67
15,Cc1nnc2nc(-c3ccccc3)nc(-c3ccccc3)n12,-11.59
16,O=C1c2ccccc2C(=O)C1c1ccccn1,-6.9
17,CCOC(=O)/C(C#N)=C\c1c[nH]c2ccccc12,2.4
18,O=C(N(c1ccccc1)c1ccccc1)N(c1ccccc1)c1ccccc1,-13.12
19,COc1cc(S(N)(=O)=O)c(OC)cc1N,-0.85

row,Compound,Inhibition [%]
1,CSc1ccc(NC(=O)Nc2cc(C)ccn2)cc1,-8.58
2,CCCOc1ccc(-c2nc(-c3ccc(N)cc3)cs2)cc1,-3.2
3,CC(C)=C(c1ccc(Cl)cc1)c1c(N)ncnc1N,-5.15
4,c1ccc(-c2ccc3c(c2)NCCN3)cc1,1.51
5,CCCCSc1nc(O)cc(C(=O)O)n1,-8.23
6,COC(=O)C1CC(O)C(O)C(O)C1 (stereo unspecified),-4.69
7,CCn1c2ccccc2c2c3ncc4cccn4c3ccc21,-7.68
8,N#C/C(=C\c1ccc[nH]1)C(=O)c1ccccc1,-7.32
9,CC(C)Cc1nnc(N)s1,-13.23
10,Nc1ccc2c(c1)Cc1cc(Cl)c(Cl)cc1-2,-5.33
11,O=C(NC1CCCCC1)c1cc2ccccc2cc1O,-3.07
12,Cn1c(=O)c2c(nc(Cc3ccccc3)n2C)n(C)c1=O,-7.23
13,Nc1nc(N)c(/N=N/c2ccc(C(=O)O)cc2)c(N)n1,-10.91
14,c1ccc(-c2nnc(-c3ccccn3)s2)nc1,-18.42
15,Cc1cc(O)c2c(C)ccc(C)c2n1,-9.44
16,O=C(NC(=S)Nc1cccc(O)c1)c1ccco1,-18.75
17,Cc1nn(-c2ccccc2)nc1C(=O)Nc1ccc2[nH]ncc2c1,-15.47
18,CC1CC(C)(C)NC2(CCCC2)N1 (stereo unspecified),-4.43
19,N#Cc1n[nH]c2nc[nH]c(=O)c12,-10.99
